Laboratory results as given in PubChem BioAssay AID1159580 (chemical genetic matrix, 2015).
Hit rate of the full screen: of about 5,500 compounds, about 2,000 (36%) were called active. About 18% were inconclusive and are not listed. Rule as the data show it: active = normalized growth mostly below about 0.91 (no sharp cut-off); inconclusive = no clear call, values can overlap the other calls; inactive = mostly above about 0.92. Some of the results follow.

Assay: chemical genetic growth profiling, strain panel (AID 1159580);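 also: tested at 20 µM; growth read once vehicle control cultures reached saturation at 30 °C; 1 = growth at the plate median or of vehicle wells; lower values mean less growth of the strain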
Settings: growth OD
[1] = S. cerevisiae deletion strains, locus YDL101C, strain DUN1, hits give low values
[2] = S. cerevisiae deletion strains, locus YHR030C, strain SLT2, hits give low values
[3] = S. cerevisiae deletion strains, locus YHR079C, strain IRE1, hits give low values
[4] = S. cerevisiae deletion strains, locus YJL095W, strain BCK1, hits give low values
[5] = S. cerevisiae deletion strains, locus YJR066W, strain TOR1, hits give low values
[6] = S. cerevisiae deletion strains, locus YLR113W, strain HOG1, hits give low values
[7] = S. cerevisiae deletion strains, locus YNL183C, strain NPR1, hits give low values
[8] = S. cerevisiae deletion strains, locus YOR231W, strain MKK1, hits give low values
[9] = S. cerevisiae deletion strains, locus YPL256C, strain CLN2, hits give low values

Measured: normalized growth

N/C(=N/O)c1ccc(Oc2ccc(C3SCCS3)cc2)c([N+](=O)[O-])c1
inactive: S. cerevisiae deletion strains, locus YAR019C, strain CDC15, hits give low values 1.01 | S. cerevisiae deletion strains, locus YBL105C, strain PKC1, hits give low values 0.992 | S. cerevisiae deletion strains, locus YBR135W, strain CKS1, hits give low values 0.979 | S. cerevisiae deletion strains, locus YBR136W, strain MEC1, hits give low values 1.01 | S. cerevisiae deletion strains, locus YBR160W, strain CDC28, hits give low values 0.997 | S. cerevisiae deletion strains, locus YDL017W, strain CDC7, hits give low values 0.992 | S. cerevisiae deletion strains, locus YDL028C, strain MPS1, hits give low values 1.01 | [1] 0.991 | S. cerevisiae deletion strains, locus YDL108W, strain KIN28, hits give low values 0.99 | S. cerevisiae deletion strains, locus YDL132W, strain cdc53, hits give low values 0.973 | S. cerevisiae deletion strains, locus YDL214C, strain PRR2, hits give low values 0.992 | S. cerevisiae deletion strains, locus YDR052C, strain DBF4, hits give low values 0.992 | S. cerevisiae deletion strains, locus YDR054C, strain cdc34, hits give low values 0.988 | S. cerevisiae deletion strains, locus YDR226W, strain ADK1, hits give low values 0.998 | S. cerevisiae deletion strains, locus YDR477W, strain SNF1, hits give low values 1.01 | S. cerevisiae deletion strains, locus YER123W, strain YCK3, hits give low values 1.01 | S. cerevisiae deletion strains, locus YER133W, strain GLC7, hits give low values 0.994 | S. cerevisiae deletion strains, locus YFL009W, strain cdc4, hits give low values 0.992 | S. cerevisiae deletion strains, locus YFL029C, strain CAK1, hits give low values 1 | S. cerevisiae deletion strains, locus YFR003C, strain YPI1, hits give low values 0.985 | S. cerevisiae deletion strains, locus YFR019W, strain FAB1, hits give low values 1.02 | S. cerevisiae deletion strains, locus YFR028C, strain CDC14, hits give low values 1 | S. cerevisiae deletion strains, locus YGR040W, strain KSS1, hits give low values 1 | S. cerevisiae deletion strains, locus YGR052W, strain FMP48, hits give low values 1.07 | S. cerevisiae deletion strains, locus YGR092W, strain DBF2, hits give low values 0.993 | [2] 0.874 | [3] 1.06 | S. cerevisiae deletion strains, locus YHR082C, strain KSP1, hits give low values 1.12 | S. cerevisiae deletion strains, locus YHR205W, strain SCH9, hits give low values 1.01 | S. cerevisiae deletion strains, locus YIL147C, strain SLN1, hits give low values 0.996 | [4] 1.01 | S. cerevisiae deletion strains, locus YJL128C, strain PBS2, hits give low values 0.93 | S. cerevisiae deletion strains, locus YJL157C, strain FAR1, hits give low values 1.01 | S. cerevisiae deletion strains, locus YJR016C, strain ILV3, hits give low values 0.993 | S. cerevisiae deletion strains, locus YJR066W, strain TOR1 (second series), hits give low values 1.01 | [5] 1.02 | S. cerevisiae deletion strains, locus YKL048C, strain ELM1, hits give low values 0.988 | S. cerevisiae deletion strains, locus YKL067W, strain YNK1, hits give low values 0.981 | S. cerevisiae deletion strains, locus YKL101W, strain HSL1, hits give low values 0.986 | S. cerevisiae deletion strains, locus YKL193C, strain SDS22, hits give low values 0.979 | S. cerevisiae deletion strains, locus YKL203C, strain TOR2, hits give low values 1.11 | [6] 1.02 | S. cerevisiae deletion strains, locus YLR133W, strain CKI1, hits give low values 1.01 | S. cerevisiae deletion strains, locus YLR403W, strain SFP1, hits give low values 1.05 | S. cerevisiae deletion strains, locus YML070W, strain DAK1, hits give low values 1.01 | S. cerevisiae deletion strains, locus YMR001C, strain CDC5, hits give low values 1 | S. cerevisiae deletion strains, locus YMR205C, strain PFK2 (second series), hits give low values 0.994 | S. cerevisiae deletion strains, locus YMR277W, strain FCP1, hits give low values 0.995 | S. cerevisiae deletion strains, locus YNL006W, strain LST8, hits give low values 0.988 | S. cerevisiae deletion strains, locus YNL020C, strain ARK1, hits give low values 1.03 | S. cerevisiae deletion strains, locus YNL161W, strain CBK1, hits give low values 0.981 | [7] 1.08 | S. cerevisiae deletion strains, locus YNL207W, strain RIO2, hits give low values 0.984 | S. cerevisiae deletion strains, locus YNL222W, strain SSU72, hits give low values 0.979 | S. cerevisiae deletion strains, locus YNL307C, strain MCK1 (second series), hits give low values 1.02 | S. cerevisiae deletion strains, locus YOL078W, strain AVO1, hits give low values 0.978 | S. cerevisiae deletion strains, locus YOL136C, strain PFK27, hits give low values 1.02 | S. cerevisiae deletion strains, locus YOR061W, strain CKA2, hits give low values 0.995 | S. cerevisiae deletion strains, locus YOR119C, strain RIO1, hits give low values 1.04 | [8] 1.03 | S. cerevisiae deletion strains, locus YOR329C, strain SCD5, hits give low values 0.991 | S. cerevisiae deletion strains, locus YPL031C, strain PHO85, hits give low values 0.998 | S. cerevisiae deletion strains, locus YPL153C, strain RAD53, hits give low values 0.988 | S. cerevisiae deletion strains, locus YPL204W, strain HRR25, hits give low values 1 | S. cerevisiae deletion strains, locus YPL209C, strain IPL1, hits give low values 0.984 | [9] 0.995 | S. cerevisiae deletion strains, locus YPR025C, strain CCL1, hits give low values 0.985 | S. cerevisiae deletion strains, locus YPR106W, strain ISR1, hits give low values 0.994 | S. cerevisiae deletion strains, locus YPR111W, strain DBF20, hits give low values 0.978 | S. cerevisiae deletion strains, strain NNK1, hits give low values 0.995 | S. cerevisiae deletion strains, strain TSCII, hits give low values 1.01

N/C(=N/OC(=O)Nc1ccccc1)c1ccc(C2SCCS2)cc1
inactive: S. cerevisiae deletion strains, locus YDL134C, strain PPH21, hits give low values 0.972 | S. cerevisiae deletion strains, locus YDR150W, strain NUM1, hits give low values 0.851 | S. cerevisiae deletion strains, locus YGR229C, strain SMI1, hits give low values 1.01 | S. cerevisiae deletion strains, locus YNL322C, strain KRE1, hits give low values 0.991 | S. cerevisiae strains, strain wild type, hits give low values 0.988
active: S. cerevisiae deletion strains, locus YAL013W, strain DEP1, hits give low values 0.889 | S. cerevisiae deletion strains, locus YBR229C, strain ROT2, hits give low values 0.892 | [1] 0.753 | S. cerevisiae deletion strains, locus YEL061C, strain CIN8, hits give low values 0.833 | S. cerevisiae deletion strains, locus YGR078C, strain PAC10, hits give low values 0.879 | [2] 0.343 | S. cerevisiae deletion strains, locus YHR087W, strain rtc3, hits give low values 0.829 | S. cerevisiae deletion strains, locus YJR043C, strain POL32, hits give low values 0.89 | S. cerevisiae deletion strains, locus YJR075W, strain HOC1, hits give low values 0.772 | S. cerevisiae deletion strains, locus YKL190W, strain CNB1, hits give low values 0.924 | S. cerevisiae deletion strains, locus YLR039C, strain RIC1, hits give low values 0.767 | S. cerevisiae deletion strains, locus YLR085C, strain ARP6, hits give low values 0.39 | S. cerevisiae deletion strains, locus YLR262C, strain YPT6, hits give low values 0.759 | S. cerevisiae deletion strains, locus YML094W, strain GIM5, hits give low values 0.801 | S. cerevisiae deletion strains, locus YMR219W, strain ESC1, hits give low values 0.884 | S. cerevisiae deletion strains, locus YMR263W, strain SAP30, hits give low values 0.87 | S. cerevisiae deletion strains, locus YMR307W, strain GAS1, hits give low values 0.557 | S. cerevisiae deletion strains, locus YNL153C, strain GIM3, hits give low values 0.652 | S. cerevisiae deletion strains, locus YNL298W, strain CLA4 (second series), hits give low values 0.797 | S. cerevisiae deletion strains, locus YNR030W, strain Alg12, hits give low values 0.81 | S. cerevisiae deletion strains, locus YPL055C, strain LGE1, hits give low values 0.694 | S. cerevisiae deletion strains, locus YPR135W, strain CTF4, hits give low values 0.436

O=C(Nc1ccccc1)OCC(CN1CCCCC1)OC(=O)Nc1ccccc1 (stereo unspecified)
inactive: [2] 1 | [3] 1.03 | [4] 1 | [5] 0.925 | [6] 1.01 | [7] 0.949 | [8] 1.01 | [9] 0.988
